Measurements taken from PubChem BioAssay (NCI).
This is part of a sample that, as a whole, favours compounds with a hit. Of some 79,000 tested, about 15% had one in any assay. The source made the active and inactive calls. No stated cut-off is given here; in the data, active means growth inhibition above about 70%; inactive means the rest.

Columns and labels:
[1] = NCI Yeast Anticancer Drug Screen. Data for the rad50 strain (AID 155);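 further: 0% = growth of vehicle-only cultures of the same strain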; details: S. cerevisiae rad50 strain growth inhibition, active compounds read high
Procedure, shortened: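 Vehicle-treated cultures provide the reference for the growth inhibition reported for compound-exposed, repair-deficient yeast.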

[2] = NCI Yeast Anticancer Drug Screen. Data for the mec2-1 strain (AID 157); details: S. cerevisiae mec2-1 strain, active compounds read high
Procedure, shortened: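 Vehicle-treated cultures served as reference for growth inhibition of compound-exposed mec2-1 yeast.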

[3] = NCI Yeast Anticancer Drug Screen. Data for the sgs1 mgt1 strain (AID 161);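 further: 0% = growth of cultures given vehicle only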; details: S. cerevisiae sgs1 mgt1 strain, active compounds read high
Procedure, shortened: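 Mutant yeast exposed to compound; growth scored against vehicle-only wells.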

[4] = NCI Yeast Anticancer Drug Screen. Data for the cln2 rad14 strain (AID 165);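 further: 0% = growth equal to vehicle treated cultures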; details: S. cerevisiae cln2 rad14 strain, active compounds read high
Procedure, shortened: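 Each compound was tested on cln2 rad14 yeast. Inhibition of growth was calculated against vehicle-exposed controls.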

[5] = NCI Yeast Anticancer Drug Screen. Data for the bub3 strain (AID 167); details: S. cerevisiae bub3 mutant strain, active compounds read high
Procedure, shortened: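 Mutant yeast screening strain plus compound; vehicle-treated cultures serve as the 0% inhibition reference.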

[6] = NCI Yeast Anticancer Drug Screen. Data for the mlh1 rad18 strain (AID 175); details: S. cerevisiae mlh1 rad18 strain growth inhibition, active compounds read high
Procedure, shortened: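 Vehicle-treated cultures served as the reference for growth inhibition in a yeast strain carrying DNA damage repair alterations exposed to each compound.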

[7] = at 5.0 µM (retest, dose inferred, filed as 0.5)
[8] = at 50.0 µM (retest, dose inferred, filed as 5.0)

Measured: growth inhibition

CN[C@H]1C[C@@H]2O[C@@](C)([C@H]1OC)n1c3ccccc3c3c4c(c5c6ccccc6n2c5c31)C(=O)NC4
active: [1]; [7] 99% | [1]; [8] 99% | [1]; at 50.0 µM 92.3% | [2]; [7] 99% | [2]; [8] 99% | [2]; at 50.0 µM 92.9% | [3]; [7] 97% | [3]; [8] 99% | [3]; at 50.0 µM 90.6% | [4]; [7] 96% | [4]; [8] 99% | [4]; at 50.0 µM 91.5% | [5]; [7] 98% | [5]; [8] 98% | [5]; at 50.0 µM 91.8% | [6]; [7] 98% | [6]; [8] 99% | [6]; at 50.0 µM 91.8%

CN(/N=C/c1ccc(Cl)cc1)P(=O)(N1CC1)N1CC1
inactive: [1]; [7] 24% | [1]; [8] 28% | [1]; at 50.0 µM -15.7% | [2]; [7] 14% | [2]; [8] 17% | [2]; at 50.0 µM -12.2% | [3]; [7] 18% | [3]; [8] 24% | [3]; at 50.0 µM -3.4% | [4]; [7] 31% | [4]; [8] 20% | [4]; at 50.0 µM 11.7% | [5]; [7] 18% | [5]; [8] 18% | [5]; at 50.0 µM -0.25% | [6]; [7] 23% | [6]; [8] 28% | [6]; at 50.0 µM 0.65%

O=C(CCl)Nc1cccc(Cl)c1
inactive: [1]; [7] 3% | [2]; [7] 2% | [2]; [8] 50% | [3]; [7] 1% | [3]; [8] 68% | [4]; [7] 2% | [4]; [8] 33% | [4]; at 50.0 µM 67.8% | [5]; [7] 10% | [6]; [7] 2%
active: [1]; [8] 80% | [1]; at 50.0 µM 92.4% | [2]; at 50.0 µM 89.5% | [3]; at 50.0 µM 87.5% | [5]; [8] 78% | [5]; at 50.0 µM 94.4% | [6]; [8] 78% | [6]; at 50.0 µM 95%

[Br][Ni][Br].c1ccc(CN2CCN(Cc3ccccc3)CCN(Cc3ccccc3)CCN(Cc3ccccc3)CC2)cc1
active: [1]; [8] 82% | [1]; at 50.0 µM 96.7% | [2]; at 50.0 µM 98.3% | [3]; at 50.0 µM 97.6% | [4]; [8] 78% | [4]; at 50.0 µM 98.2% | [5]; [8] 92% | [5]; at 50.0 µM 98.5% | [6]; [8] 92% | [6]; at 50.0 µM 98.2%
inactive: [1]; [7] 0% | [2]; [7] 0% | [2]; [8] 62% | [3]; [7] -2% | [3]; [8] 65% | [4]; [7] -2% | [5]; [7] 3% | [6]; [7] 3%

COc1cccc(C(Cc2ccc(N3C(N)=NC(N)=NC3(C)C)cc2)C(=O)Nc2ccc(S(=O)(=O)F)cc2)c1 (configuration not stated)
active: [1]; [8] 96% | [1]; at 50.0 µM 99.5% | [2]; [8] 99% | [2]; at 50.0 µM 99.6% | [3]; [8] 99% | [3]; at 50.0 µM 99.8% | [4]; [8] 92% | [4]; at 50.0 µM 96.7% | [5]; [8] 98% | [5]; at 50.0 µM 95% | [6]; [8] 99% | [6]; at 50.0 µM 99.4%
inactive: [1]; [7] 8% | [2]; [7] -139% | [3]; [7] 1% | [4]; [7] -1% | [5]; [7] 1% | [6]; [7] 6%

O=c1oc2ccccc2c(O)c1C(C/C(CCN1CCCC1)=N\Nc1ccccc1)c1ccccc1 (configuration not stated)
inactive: [1]; [7] 3% | [1]; [8] 3% | [2]; [7] -2% | [2]; [8] -2% | [3]; [7] 1% | [3]; [8] 1% | [4]; [7] 8% | [4]; [8] 8% | [5]; [7] -13% | [5]; [8] -13% | [6]; [7] -6% | [6]; [8] -6%
active: [1]; at 50.0 µM 86.3% | [2]; at 50.0 µM 80.7% | [3]; at 50.0 µM 87.8% | [4]; at 50.0 µM 81.3% | [5]; at 50.0 µM 81.7% | [6]; at 50.0 µM 83.9%

COc1c(NC(=O)CC(C)=O)[c]([Hg][O]C(C)=O)c(OC)c(Cl)[c]1[Hg][O]C(C)=O
active: [1]; [8] 95% | [1]; at 50.0 µM 91.8% | [2]; [8] 96% | [2]; at 50.0 µM 93.8% | [3]; [7] 81% | [3]; [8] 97% | [3]; at 50.0 µM 93.5% | [4]; [8] 96% | [4]; at 50.0 µM 88.8% | [5]; [8] 97% | [5]; at 50.0 µM 93.3% | [6]; [8] 95% | [6]; at 50.0 µM 87.8%
inactive: [1]; [7] 29% | [2]; [7] 32% | [4]; [7] 29% | [5]; [7] 62% | [6]; [7] 38%

c1cc2c(c(NC3=NCCN3)c1)CCCC2
inactive: [1]; [7] 12% | [1]; [8] 18% | [1]; at 50.0 µM -12.2% | [2]; [7] 1% | [2]; [8] -17% | [2]; at 50.0 µM -18.9% | [3]; [7] 1% | [3]; [8] 12% | [3]; at 50.0 µM -7% | [4]; [7] -21% | [4]; [8] -4% | [4]; at 50.0 µM 33.1% | [5]; [7] -26% | [5]; [8] -7% | [5]; at 50.0 µM -9.9% | [6]; [7] 2% | [6]; [8] 13% | [6]; at 50.0 µM 7.65%

C=CCN(CC=C)CC(C(C)=O)C(c1ccccc1)c1c(O)c2ccccc2oc1=O (configuration not stated)
inactive: [1]; [7] 32% | [1]; [8] 32% | [2]; [7] 28% | [2]; [8] 28% | [3]; [7] 23% | [3]; [8] 23% | [4]; [7] 13% | [4]; [8] 13% | [5]; [7] 27% | [5]; [8] 27% | [6]; [7] 32% | [6]; [8] 32%
active: [1]; at 50.0 µM 85.3% | [2]; at 50.0 µM 74.2% | [3]; at 50.0 µM 84.2% | [4]; at 50.0 µM 81.2% | [5]; at 50.0 µM 78.8% | [6]; at 50.0 µM 80.2%
